Experimental data taken from PubChem BioAssay (Tox21).
Results filed as inconclusive are left out. Unmarked numbers belong to inactive results. Calls of active or inactive are those of the source. The call rests on the fitted dose curve.

Target: Muscarinic acetylcholine receptor M1 (Homo sapiens) (UniProt P11229)
Experiment: Cholinergic receptor muscarinic 1 (CHRM1) small molecule antagonists, cell-based qHTS assay (AID 1963588); further: nearly all actives have a fitted effect of over 40% in size
Conditions: CHRM1-CHO antagonist mode, calcium flux fluorescence; series mostly up to 61.5 µM; activity, negative = inhibition: at the top concentration
Description: National Center for Advancing Translational Sciences [NCATS]
Division of Preclinical Innovation [DPI]
U.S. Environmental Protection Agency [EPA]
National Institutes of Environmental Health Sciences [NIEHS]
National Toxicology Program [NTP]
U.S. Food and Drug Administration [FDA]
The CHRM1 is a muscarinic receptor. This receptor plays a crucial role in learning and memory processes and has long been identified as a promising therapeutic target for the improvement of cognitive decline in Alzheimer's disease (AD). The CHRM1-CHO cell line stably expressing human muscarinic acetylcholine receptor M1 (CHRM1) can be used for screening agonists and antagonists of interactions between CHRM1 and its ligands. The CHRM1-CHO Calcium Flux Assay is a homogeneous fluorescence-based assay for detecting the intracellular calcium level using FDSS kinetic plate reader system.
Tox21 Assay Protocol Summary:
CHRM1-CHO cells were dispensed at 1000 cells/3uL/well in 1536-well black-clear bottom plates using a Multidrop Dispenser. After the assay plates were incubated at a 37 C/5% CO2 incubator for 18 h, 3 uL of Dye Loading Buffer was transferred to the assay plate by a Flying Reagent Dispenser. The assay plates were incubated at 37 C for 1h. For antagonist mode, 23 nL of compounds dissolved in DMSO, positive controls or DMSO only was transferred to the assay plate by a pin tool. After 5 min incubation at room temperature, 1.5 uL of acetylcholine at 50nM was added to each well. The fluorescence intensity in the plates was measured using FDSS 7000EX kinetic plate reader for 3 min at 1 sec intervals. Each test compound was measured at 15 concentrations in three independent runs.
On the % scale 0 is the no-effect control and ±100 the full control effect; potency means the concentration at half of the fitted maximal effect.

Sequence of Muscarinic acetylcholine receptor M1 (Homo sapiens) (P11229 whole entry, looked up): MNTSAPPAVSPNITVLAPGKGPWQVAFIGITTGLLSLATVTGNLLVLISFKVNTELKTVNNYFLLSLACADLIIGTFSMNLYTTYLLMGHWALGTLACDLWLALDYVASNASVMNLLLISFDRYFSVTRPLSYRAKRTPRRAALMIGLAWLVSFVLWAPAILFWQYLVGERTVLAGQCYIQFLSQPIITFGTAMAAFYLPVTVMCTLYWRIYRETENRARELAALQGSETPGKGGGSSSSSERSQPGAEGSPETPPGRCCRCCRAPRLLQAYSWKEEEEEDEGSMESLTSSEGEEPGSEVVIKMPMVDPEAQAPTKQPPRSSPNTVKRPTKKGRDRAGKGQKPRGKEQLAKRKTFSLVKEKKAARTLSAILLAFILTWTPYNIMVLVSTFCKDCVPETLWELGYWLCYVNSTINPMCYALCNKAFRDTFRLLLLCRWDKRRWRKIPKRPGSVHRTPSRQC

Compound | activity, negative = inhibition | Potency
NCCc1ccn[nH]1 | -1.44% [at 28.3 µM] | –
NNc1nc(-c2ccc(N)cc2)cs1 | 13.7% | –
CCCCC1C(=O)N(c2ccccc2)N(c2ccc(O)cc2)C1=O (stereo not given) | 3.83% [at 28.3 µM] | –
C=C(C)C(=O)OCCOC1CC2CC1C1C=CCC21 (stereo not given) | -3.13% | –
COc1cc2c(cc1OC)[C@@H]1CC(=O)[C@@H](CC(C)C)CN1CC2 | 17% [at 28.3 µM] | –
NC(=O)Cn1c(=O)cc(CCN2CCN(c3nccc4sccc34)CC2)c2ccc(F)cc21 | – | 23.7 µM (active)
CCc1ccc(C(c2ccc(CC)cc2)C(Cl)Cl)cc1 | – | inactive
O=C(O)COc1nn(Cc2ccccc2)c2ccccc12 | -0.382% [at 28.3 µM] | –
Nc1ccc(O)c(N)c1 | – | inactive
O=C(O)Cc1ccc(OCCNC[C@H](O)c2ccccc2)cc1 | 2.88% [at 28.3 µM] | –
CCC(C)(C)c1ccc(CC(C)CN2C[C@@H](C)O[C@@H](C)C2)cc1 (stereo not given in full) | – | 3.65 µM (active)
O=C(CS)OCCOC(=O)CS | -0.723% | –
COP(=O)(OC)OC(c1ccc(Cl)cc1)P(=O)(OC)OC (stereo not given) | 21.1% [at 28.3 µM] | –
Cc1coc2ccccc2c1=O | 0.174% [at 28.3 µM] | –
O=S(=O)(c1cccc2cnccc12)N1CCCNCC1 | 10.6% [at 28.3 µM] | –
CCCCCCCC/C=C\CCCCCCCC(=O)NCc1ccc(O)c(OC)c1 | -0.955% [at 28.3 µM] | –
CCCCCCCC#N | 27.6% | –
CCCCCCCCCCCCOC(C)=O | 21.1% | –
O=C1c2ccccc2C(=O)c2c(O)ccc(O)c21 | 15.5% | –
CC(=O)c1ccc([N+](=O)[O-])cc1 | 1.53% | –

Compound | activity, negative = inhibition | Potency
CN1CCN(c2cc3c(nn2)Oc2ccccc2N3C)CC1 | -12.9% [at 12.6 µM] | –
O=C1Cc2ccccc2N1c1c(Cl)cccc1Cl | 3.03% | –
CCOC(=O)[C@@](C)(N)Cc1ccc(O)c(O)c1 | -15% [at 28.3 µM] | –
CC(=O)[O][Al] | -12.5% | –
COc1ccc(CCO)cc1 | -11% | –
Cc1c(Cl)cccc1Cl | 17.9% | –
Cc1cccc(N(C)C(=S)Oc2ccc3c(c2)C2CCC3C2)c1 (stereo not given) | 1.65% [at 28.3 µM] | –
CCCCC[C@H](O)/C=C/[C@H]1[C@H](O)CC(=O)[C@@H]1C/C=C\CCCC(=O)O | 25.8% [at 28.3 µM] | –
O=C1CCCc2c1cc1ccc3cccc4ccc2c1c34 | -20.7% | –
CCC1OCC(COc2ccc(Oc3ccccc3)cc2)O1 (stereo not given) | 0.555% | –
Cc1ccc(O)c(C(=O)c2ccccc2)c1 | -22% | –
Cc1ccc2nc(-c3ccc(N)cc3)sc2c1S(=O)(=O)O | -8.61% [at 28.3 µM] | –
CC(C)(C)C(=O)CCc1ccc(Cl)cc1 | 4.1% | –
COc1cc2nc(N(C)CCCNC(=O)C3CCCO3)nc(N)c2cc1OC (stereo not given) | -15.7% [at 28.3 µM] | –
OCC1CC=CCC1 (stereo not given) | 18% | –
c1ccc2c(c1)-c1ccc3ccc4cccc5cc-2c1c3c45 | -23.2% [at 28.3 µM] | –
CCOc1ccc(O)cc1 | -7.74% | –
COc1ccc2c(c1)c(CC(=O)OC/C=C(\C)CC/C=C(\C)CCC=C(C)C)c(C)n2C(=O)c1ccc(Cl)cc1 | -3.23% [at 28.3 µM] | –
O=C1CCC(=O)N1Cl | 25.4% | –
C[C@H]1O[C@@H](O[C@H]2CC[C@@]3(C)[C@H](CC[C@@H]4[C@@H]3C[C@@H](O)[C@]3(C)[C@@H](C5=CC(=O)OC5)CC[C@]43O)C2)C[C@H](O)[C@@H]1O[C@H]1C[C@H](O)[C@H](O[C@H]2C[C@H](O)[C@H](O[C@@H]3O[C@H](CO)[C@@H](O)[C@H](O)[C@H]3O)[C@@H](C)O2)[C@@H](C)O1 | 3.01% [at 28.3 µM] | –
